Source: PubChem BioAssay AID1852 (Sanford-Burnham Center for Chemical Genomics, 2009)
About 1,100 (44%) of roughly 2,500 compounds were called active. The set was probably picked from earlier hits. Some of the results follow. Values without a mark were called inactive.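 The calls were made as follows: active = inhibition above 50% at 4 µM in the single-point screen; inactive = inhibition of 50% or less.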

Assay: blockers of TNF-a NF-kB luciferase induction – cell-based, HEK293T NF-kB-Luc, luminescence, selectivity assay for NOD1/NOD2 signaling inhibitor project, primary screen (AID 1852)
Conditions: TNF-a induced, 14 h, at 4 µM, hits give high values
In the case of `N#C/C(=C\C=C\c1ccccc1[N+](=O)[O-])C(=O)NC1CCCCC1`, the inhibition is reported as 61.6% (active).
In the case of `COc1cc(/C=C(/C(=O)c2cccs2)c2nc3ccccc3[nH]2)ccc1O`, the inhibition is reported as 31.5%.
`CCOC(=O)c1ccc2nc(Nc3nc4ccc(F)cc4s3)sc2c1` showed an inhibition of -87.4%.
`Cc1cc(C(=O)Nc2nc(-c3ccccn3)cs2)ccc1[N+](=O)[O-]` gave an inhibition of -1%.
Work on `Cc1cccc(-n2ncc3c(N(C)C4CCCCC4)ncnc32)c1` yielded an inhibition of -64.4%.
For `O=C(CCl)Nc1cc(SCC(O)CO)cc([N+](=O)[O-])c1` (stereo not given), the inhibition was 96.6% (active).
With `CCOC(=O)c1ccc(NC(=O)Cn2ncc(Cl)c(Cl)c2=O)cc1` the inhibition was 60.3% (active).
In the case of `O=C(Nc1ccc([N+](=O)[O-])cc1)Nc1nc(-c2ccc(Cl)s2)cs1`, the inhibition is reported as 42.8%.
With `COc1ccc(N(C(=O)CCl)C(C(=O)NC2CCCCC2)c2cccnc2)cc1` (stereo not given) the inhibition was 87.1% (active).
For `O=C(NCCCSc1ccccc1)c1cc(Br)ccc1O`, the inhibition was 69.9% (active).
With `CCOC(=O)c1oc2ccc(S(=O)(=O)n3nc(-c4ccc(OC)cc4)cc3N)cc2c1C` the inhibition was 60.2% (active).
`CSc1cccc(NS(=O)(=O)c2ccc(-c3coc(C)n3)cc2)c1` gave an inhibition of 24.6%.
For `CCOC(=O)C1=C(Cc2ccc(F)cc2)C(=O)c2ccccc2C1=O`, the inhibition was 90.8% (active).
For `Oc1ccc(Cl)cc1/C=C/c1ccc2cccc(O)c2n1`, the inhibition was 8.6%.
In the case of `COC(=O)c1ccc(Nc2c([N+](=O)[O-])c(=O)oc3ccccc23)cc1`, the inhibition is reported as 99.5% (active).
Molecule `CCn1c(=O)c([N+](=O)[O-])c(N2CCN(Cc3ccc4c(c3)OCO4)CC2)c2ccccc21` has an inhibition of 38.9%.
With `Cc1ccc(NC(=S)N/N=C/c2ccc([N+](=O)[O-])s2)cc1` the inhibition was 100% (active).
With `Cc1cccc(CSc2cccc3cccnc23)c1` the inhibition was 104% (active).
With `O=C(Nc1ccc(S(=O)(=O)N2CCCCC2)cc1)c1ccc(CN2CCc3ccccc3C2)cc1` the inhibition was 59% (active).
Work on `COc1cccc(NS(=O)(=O)c2ccc(Br)s2)c1` yielded an inhibition of -23.8%.
Molecule `Cc1cc(C(=O)CCl)c(C)n1CCc1ccc(Cl)cc1` has an inhibition of 21.1%.
In the case of `Cn1c(=O)c2c(nc(NCc3ccco3)n2C/C=C/c2ccccc2)n(C)c1=O`, the inhibition is reported as 78.2% (active).
In the case of `COc1ccc(S(=O)(=O)Nc2cc(SCC(=O)O)c(O)c3ccccc23)cc1`, the inhibition is reported as 98.3% (active).
`Cc1ccc(-n2c(C)c([N+](=O)[O-])c3ccc(O)cc32)cc1` gave an inhibition of 40.4%.
In the case of `C/C(=N\Nc1nc2ccccc2[nH]1)c1ccccn1`, the inhibition is reported as 101% (active).
Work on `Cc1ccc(Nc2nc(N)nc(CCl)n2)c(C)c1` yielded an inhibition of 25.1%.
Work on `CC(Sc1nnc2c(n1)[nH]c1ccccc12)C(=O)N(C)C1CCCCC1` (stereo not given) yielded an inhibition of 32.3%.
For `N#CC1=C(N)N2C(=C(C#N)C1c1cccc(Br)c1)Nc1ccccc12` (stereo not given), the inhibition was 89.3% (active).
In the case of `O=S1(=O)C=C(Sc2nc3cc(Cl)ccc3o2)c2ccccc21`, the inhibition is reported as 91.1% (active).
In the case of `C/C(=N\NC(=O)Cc1ccc(Cl)cc1)c1ccccn1`, the inhibition is reported as 101% (active).
`Cn1c(Sc2ccc(Br)cc2)c(C=O)c2ccccc21` showed an inhibition of 48.7%.
Molecule `CCN(CC)S(=O)(=O)c1ccc(N2CCOCC2)c(NC(=O)c2cc([N+](=O)[O-])ccc2Cl)c1` has an inhibition of -28.1%.
`CCCc1nc(SCC(=O)Nc2nnc(SCC)s2)c2c(=O)n(C)c(=O)n(C)c2n1` showed an inhibition of 33.2%.
With `CC(C)C1Nc2c(O)cc(Cl)c([N+](=O)[O-])c2C2C=CCC21` (stereo not given) the inhibition was 74.1% (active).
Molecule `Cc1cc(C)nc(Sc2ccc([N+](=O)[O-])cc2[N+](=O)[O-])n1` has an inhibition of -34.5%.
With `COCCN(CC(=O)NC1CCCCC1)C(=O)/C=C/C(=O)c1ccc(OC)cc1O` the inhibition was 22.3%.
`C/C(=N\NC(=O)c1nnn(-c2nonc2N)c1CN(C)c1ccccc1)c1ccccn1` showed an inhibition of -26.2%.
Molecule `Cc1cccc(-n2c(SC(C)C(=O)O)nc3sc4c(c3c2=O)CCCC4)c1` (stereo not given) has an inhibition of 45.4%.
In the case of `COc1ccc(Cn2c(O)c(C=Nc3ccccc3C(=O)O)c3ccccc3c2=O)cc1`, the inhibition is reported as 69.6% (active).
Work on `Cc1ccc(NC(=O)c2ccc(S(=O)(=O)NCC3CCCO3)cc2)cc1C` (stereo not given) yielded an inhibition of 4.7%.
Work on `Cc1cc(/C=C2\SC(=S)N(C)C2=O)c(C)n1-c1cccc(O)c1` yielded an inhibition of -111%.
`COC(=O)C1=C(C)N(c2ccc(F)cc2)/C(=C/c2ccc(O)cc2)C1=O` gave an inhibition of -3%.
`Cc1cc(C)nc(N/N=C/c2c[nH]c3ccccc23)n1` showed an inhibition of 29%.
Work on `Cc1cccc(-c2nc(CSc3nc4c(c(=O)[nH]3)CCC4)c(C)o2)c1` yielded an inhibition of 37%.
Molecule `Cc1cccc(CN2CCN(C(=O)CCl)CC2)c1` has an inhibition of 36%.
Molecule `COC(=O)/C(=C\c1cc(OC)c(OC)c(OC)c1)c1nc2ccccc2[nH]1` has an inhibition of -13.3%.
In the case of `N#C/C(=C(/O)Cc1cccc2ccccc12)c1nc2ccccc2s1`, the inhibition is reported as 74.8% (active).
With `Cc1ccc(S(=O)(=O)Nc2cccc3cccnc23)c([N+](=O)[O-])c1` the inhibition was 103% (active).
With `C[n+]1c2n(c3ccccc31)N=C(c1cc(C(C)(C)C)c(O)c(C(C)(C)C)c1)CS2` the inhibition was 82.3% (active).
Molecule `CC1CN(CCCCOc2ccc(Cl)c3ccccc23)CC(C)O1` (stereo not given) has an inhibition of 8.2%.
With `COc1ccccc1C(=O)NCc1ccc(-c2nc3ccccc3s2)cc1` the inhibition was 14.3%.
With `Cc1nn(Cc2ccc(Cl)cc2)c(C)c1NC(=O)c1noc2c1CCc1ccccc1-2` the inhibition was 105% (active).
With `COc1cccc(C(=O)c2sc(NC(C)C)nc2N)c1` the inhibition was 41.4%.
For `O=C(/C=C/c1ccc([N+](=O)[O-])s1)N1CCCCC1`, the inhibition was 54.6% (active).
With `C/C(=N\NC(=O)c1cccc(Br)c1)c1ccccn1` the inhibition was 98% (active).
With `COC(=O)c1ccc2nc(Nc3nc4c(F)cc(F)cc4s3)sc2c1` the inhibition was 35.5%.
Work on `CSc1ccccc1OCc1cc(C(=O)N2CCC(c3ccncc3)CC2)no1` yielded an inhibition of 29.9%.
Molecule `O=C(N/N=C/c1ccc([N+](=O)[O-])s1)c1ccncc1` has an inhibition of 45.8%.
For `Nc1cc2ccncc2c2ccccc12`, the inhibition was 90.8% (active).
In the case of `CCCCN1/C(=C/c2ccc3ccccc3[n+]2CC)Sc2ccccc21`, the inhibition is reported as 45.1%.
For `Cc1ccc(N=c2oc3cc(O)ccc3cc2C(N)=O)cc1`, the inhibition was 72.5% (active).
In the case of `O=[N+]([O-])c1ccc(O)c(/C=N/Nc2ccccc2[N+](=O)[O-])c1`, the inhibition is reported as 69.5% (active).
Work on `Cc1noc2ncnc(N3CCN(c4cccc(Cl)c4)CC3)c12` yielded an inhibition of 19%.
With `CC1CCN(C(=O)c2ccc(S(=O)(=O)Cc3cc(F)ccc3F)c([N+](=O)[O-])c2)CC1` the inhibition was 50.4% (active).
Work on `O=C(Cc1ccc(Cl)cc1)Nc1ncc([N+](=O)[O-])s1` yielded an inhibition of 16.3%.
With `CC1=C(/C=C/C(C)=N\NC(=O)c2ccncc2)C(C)(C)CCC1` the inhibition was 3.5%.
Work on `Cc1ccc(-n2c(C)cc(/C=c3/sc4nc5ccccc5n4c3=O)c2C)cc1` yielded an inhibition of -32%.
`CCN(CC)S(=O)(=O)c1cccc(C(=O)c2c(C)cc3ccccn23)c1` showed an inhibition of 27.9%.
`COC(=O)Cc1[nH]n(-c2nc3ccccc3s2)c(=O)c1C(C)=Nc1ccc(OC)cc1` showed an inhibition of 30.8%.
Molecule `COC(=O)c1ccc(CSc2nc3ccccc3c(=O)n2Cc2ccco2)o1` has an inhibition of 6.3%.
With `Cc1ccc2c(c1)N(C)/C(=C/c1cccc[n+]1C)S2` the inhibition was 24.9%.
For `CCOc1ccc(S(=O)(=O)Nc2cc(SCC(=O)O)c(O)c3ccccc23)cc1`, the inhibition was 92.5% (active).
With `Cc1ccc(C(=O)NC2CCCc3c2cnn3-c2ccc(F)cc2F)cn1` (stereo not given) the inhibition was 71.6% (active).
With `CCC(=O)Nc1cccc(C(=O)/C=C/c2cc(Br)ccc2OC)c1` the inhibition was 77.3% (active).
With `Cc1ccc(-n2[nH]c(C)c(/C=N/Nc3ccc([N+](=O)[O-])cc3[N+](=O)[O-])c2=O)cc1C` the inhibition was 83.2% (active).
`C[C@@H](C(=O)Nc1ccc2ccccc2c1)[C@@H]1C[C@@]1(C)[C@@H](NC(=O)c1cnccn1)c1ccccc1` showed an inhibition of -2.6%.
In the case of `COCC1CCN(C(=O)c2cc(COc3cccc4cnccc34)on2)CC1`, the inhibition is reported as 52.7% (active).
With `CCOC(=O)c1c(C)[nH]c(C)c1C(=O)CSc1nc2ccccc2c(=O)n1-c1ccc(CC)cc1` the inhibition was -1.6%.
For `C/C(=N\NC(=O)c1ccc(Cl)cc1)c1ccccn1`, the inhibition was 103% (active).
Molecule `CC1Sc2ccc(S(=O)(=O)N3CCC(C(=O)Nc4ccc(Cl)cc4)CC3)cc2NC1=O` (stereo not given) has an inhibition of 44%.
In the case of `O=c1c(Br)c(Br)cnn1-c1ccccc1`, the inhibition is reported as 90.8% (active).
For `CCN(CC)S(=O)(=O)c1ccc(NC(=O)Nc2cccc(C(F)(F)F)c2)cc1`, the inhibition was 10.5%.
In the case of `CC(C)c1noc2ncc(C(=O)c3cc(Cl)cc(Cl)c3O)cc12`, the inhibition is reported as 60.1% (active).
In the case of `CCCCCc1cc(O)c2c(C)cc(=O)oc2c1`, the inhibition is reported as 71.7% (active).
With `COc1ccc(CC2(CO)CCN(CC3=Cc4cc(Cl)ccc4OC3)CC2)cc1` the inhibition was 44%.
With `Cn1c(SC2=CS(=O)(=O)c3ccccc32)nc2ccccc21` the inhibition was 56% (active).
With `CSc1ncc(C(=O)Nc2cccc(S(N)(=O)=O)c2)n1-c1ccccc1` the inhibition was 8.6%.
In the case of `CC1CCc2nc(N)c(C#N)c(-c3cccnc3)c2C1` (stereo not given), the inhibition is reported as 85.3% (active).
With `CCc1oc2ccccc2c1C(=O)c1cc(Br)c(O)c(Br)c1` the inhibition was 71.9% (active).
Molecule `COc1ccc(-c2csc3nc(-c4ccccc4OC)oc(=O)c23)cc1` has an inhibition of 12.5%.
Molecule `CC1CC(=O)N(c2ccc(NCCc3ccccc3)c([N+](=O)[O-])c2)C1=O` (stereo not given) has an inhibition of -4.9%.
With `O=C(Nc1nc(-c2ccccn2)cs1)c1ccc(Cl)s1` the inhibition was 19.4%.
For `O=S(=O)(c1ccc(Cl)cc1)c1snnc1-c1ccccc1`, the inhibition was 44.1%.
For `c1ccc(CCc2nn3c(-c4ccncc4)nnc3s2)cc1`, the inhibition was 82.6% (active).
With `c1ccc(CNc2ncnc3scc(-c4cccs4)c23)nc1` the inhibition was 57.5% (active).
